Reference: publication PMC11006913

Experiments:
Test in all cases: PBM; 200 nM protein, PBS
Details in all cases: dsDNA, one strand shown
[1] = biological target: HOXB9 (Homo sapiens, UniProt P17482 171-250, T197M)
[2] = biological target: HOXC9 (Homo sapiens, UniProt P31274 178-260, K195R)
[3] = biological target: HOXB9 (Homo sapiens, UniProt P17482 171-250)
[4] = biological target: HOXC9 (Homo sapiens, UniProt P31274 178-260)
[5] = biological target: ALX1 (Homo sapiens, UniProt Q15699 118-204, L144V)
[6] = biological target: HOXD13 (Homo sapiens, UniProt P35453 263-343, T313R)
[7] = biological target: HOXC9 (Homo sapiens, UniProt P31274 178-260, R193K)
[8] = biological target: ALX1 (Homo sapiens, UniProt Q15699 118-204, L144R)
[9] = biological target: HOXD13 (Homo sapiens, UniProt P35453 263-343)
[10] = biological target: HOXC10 (Homo sapiens, UniProt Q9NYD6 254-340, K271E)
[11] = biological target: HOXD13 (Homo sapiens, UniProt P35453 263-343, T313A)
[12] = biological target: HOXB9 (Homo sapiens, UniProt P17482 171-250, R186Q)
[13] = biological target: HOXC9 (Homo sapiens, UniProt P31274 178-260, R222W)
[14] = biological target: ALX1 (Homo sapiens, UniProt Q15699 118-204)
[15] = biological target: HOXC10 (Homo sapiens, UniProt Q9NYD6 254-340)
[16] = biological target: HOXA2 (Homo sapiens, UniProt O43364 129-215, R185K)
[17] = biological target: ALX3 (Homo sapiens, UniProt O95076 139-225, N203Q)
[18] = biological target: ALX3 (Homo sapiens, UniProt O95076 139-225)
ALX3 (Homo sapiens, UniProt O95076 139-225), sequence (O95076 139-225): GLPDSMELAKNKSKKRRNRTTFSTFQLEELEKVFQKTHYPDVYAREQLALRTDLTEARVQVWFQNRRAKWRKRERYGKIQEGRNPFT

HOXD13 (Homo sapiens, UniProt P35453 263-343), sequence (P35453 263-343): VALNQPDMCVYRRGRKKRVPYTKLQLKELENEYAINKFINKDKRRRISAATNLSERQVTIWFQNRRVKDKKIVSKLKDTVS
HOXC9 (Homo sapiens, UniProt P31274 178-260, R222W), sequence (P31274 178-260 R222W): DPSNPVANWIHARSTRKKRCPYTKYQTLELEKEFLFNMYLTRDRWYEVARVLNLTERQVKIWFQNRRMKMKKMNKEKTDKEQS
HOXD13 (Homo sapiens, UniProt P35453 263-343, T313A), sequence (P35453 263-343 T313A): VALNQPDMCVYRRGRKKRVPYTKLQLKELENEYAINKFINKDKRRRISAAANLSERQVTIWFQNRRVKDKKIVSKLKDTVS
HOXC9 (Homo sapiens, UniProt P31274 178-260, R193K), sequence (P31274 178-260 R193K): as the sequence (P31274 178-260 R222W) above, with R16K, W45R counted along it
HOXC9 (Homo sapiens, UniProt P31274 178-260), sequence (P31274 178-260): as the sequence (P31274 178-260 R222W) above, with W45R counted along it
HOXD13 (Homo sapiens, UniProt P35453 263-343, T313R), sequence (P35453 263-343 T313R): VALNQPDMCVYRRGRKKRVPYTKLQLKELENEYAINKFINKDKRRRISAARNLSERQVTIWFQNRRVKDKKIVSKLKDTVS
HOXB9 (Homo sapiens, UniProt P17482 171-250), sequence (P17482 171-250): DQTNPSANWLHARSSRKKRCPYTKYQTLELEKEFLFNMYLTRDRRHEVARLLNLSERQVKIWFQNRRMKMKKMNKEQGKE
HOXC10 (Homo sapiens, UniProt Q9NYD6 254-340), sequence (Q9NYD6 254-340): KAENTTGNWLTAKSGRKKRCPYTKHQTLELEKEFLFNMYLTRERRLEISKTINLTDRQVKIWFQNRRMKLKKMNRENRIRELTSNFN
HOXC9 (Homo sapiens, UniProt P31274 178-260, K195R), sequence (P31274 178-260 K195R): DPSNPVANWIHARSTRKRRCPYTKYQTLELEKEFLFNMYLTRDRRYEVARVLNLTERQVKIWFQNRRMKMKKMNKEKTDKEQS
HOXC10 (Homo sapiens, UniProt Q9NYD6 254-340, K271E), sequence (Q9NYD6 254-340 K271E): as the sequence (Q9NYD6 254-340) above, with K18E counted along it
HOXB9 (Homo sapiens, UniProt P17482 171-250, R186Q), sequence (P17482 171-250 R186Q): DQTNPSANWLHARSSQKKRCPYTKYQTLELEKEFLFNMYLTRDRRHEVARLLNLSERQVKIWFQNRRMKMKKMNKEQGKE
HOXB9 (Homo sapiens, UniProt P17482 171-250, T197M), sequence (P17482 171-250 T197M): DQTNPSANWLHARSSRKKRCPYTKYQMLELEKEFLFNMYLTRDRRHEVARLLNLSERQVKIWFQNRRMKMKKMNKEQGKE
ALX3 (Homo sapiens, UniProt O95076 139-225, N203Q), sequence (O95076 139-225 N203Q): as the sequence (O95076 139-225) above, with N65Q counted along it
ALX1 (Homo sapiens, UniProt Q15699 118-204, L144R), sequence (Q15699 118-204 L144R): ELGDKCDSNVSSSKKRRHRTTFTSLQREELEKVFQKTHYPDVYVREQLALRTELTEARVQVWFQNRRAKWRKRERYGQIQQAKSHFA
ALX1 (Homo sapiens, UniProt Q15699 118-204, L144V), sequence (Q15699 118-204 L144V): as the sequence (Q15699 118-204 L144R) above, with R27V counted along it
ALX1 (Homo sapiens, UniProt Q15699 118-204), sequence (Q15699 118-204): as the sequence (Q15699 118-204 L144R) above, with R27L counted along it
HOXA2, sequence (O43364 129-215 R185K): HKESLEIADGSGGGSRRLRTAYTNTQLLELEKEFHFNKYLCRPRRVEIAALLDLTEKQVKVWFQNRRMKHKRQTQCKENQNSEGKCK

Sequence: CTATTAAA
- binding signal [1]: 9.97 upbm affinity estimate (log intensity, higher = more binding, comparable within an allelic series)
- binding signal [2]: 12.6 upbm affinity estimate (log intensity, higher = more binding, comparable within an allelic series)
- binding signal [3]: 11.9 upbm affinity estimate (log intensity, higher = more binding, comparable within an allelic series)
- binding signal [4]: 12.8 upbm affinity estimate (log intensity, higher = more binding, comparable within an allelic series)
- binding signal [5]: 9.79 upbm affinity estimate (log intensity, higher = more binding, comparable within an allelic series)
- binding signal [6]: 11 upbm affinity estimate (log intensity, higher = more binding, comparable within an allelic series)
- binding signal [7]: 12.7 upbm affinity estimate (log intensity, higher = more binding, comparable within an allelic series)
- binding signal [8]: 9.81 upbm affinity estimate (log intensity, higher = more binding, comparable within an allelic series)
- binding signal [9]: 12 upbm affinity estimate (log intensity, higher = more binding, comparable within an allelic series)
- binding signal [10]: 11.8 upbm affinity estimate (log intensity, higher = more binding, comparable within an allelic series)
- binding signal [11]: 11.9 upbm affinity estimate (log intensity, higher = more binding, comparable within an allelic series)
- binding signal [12]: 11.6 upbm affinity estimate (log intensity, higher = more binding, comparable within an allelic series)
- binding signal [13]: 11.1 upbm affinity estimate (log intensity, higher = more binding, comparable within an allelic series)
- binding signal [14]: 10.3 upbm affinity estimate (log intensity, higher = more binding, comparable within an allelic series)

Sequence: AATTTTAT
- binding signal [1]: 9.84 upbm affinity estimate (log intensity, higher = more binding, comparable within an allelic series)
- binding signal [2]: 12.6 upbm affinity estimate (log intensity, higher = more binding, comparable within an allelic series)
- binding signal [15]: 12.3 upbm affinity estimate (log intensity, higher = more binding, comparable within an allelic series)
- binding signal [3]: 11.9 upbm affinity estimate (log intensity, higher = more binding, comparable within an allelic series)
- binding signal [4]: 12.7 upbm affinity estimate (log intensity, higher = more binding, comparable within an allelic series)
- binding signal [6]: 10.7 upbm affinity estimate (log intensity, higher = more binding, comparable within an allelic series)
- binding signal [7]: 12.6 upbm affinity estimate (log intensity, higher = more binding, comparable within an allelic series)
- binding signal [10]: 11.7 upbm affinity estimate (log intensity, higher = more binding, comparable within an allelic series)
- binding signal [12]: 11.6 upbm affinity estimate (log intensity, higher = more binding, comparable within an allelic series)
- binding signal [13]: 11.2 upbm affinity estimate (log intensity, higher = more binding, comparable within an allelic series)

Sequence: GTCGTAAA
- binding signal [1]: 9.95 upbm affinity estimate (log intensity, higher = more binding, comparable within an allelic series)
- binding signal [2]: 13.1 upbm affinity estimate (log intensity, higher = more binding, comparable within an allelic series)
- binding signal [15]: 13.2 upbm affinity estimate (log intensity, higher = more binding, comparable within an allelic series)
- binding signal [3]: 12.6 upbm affinity estimate (log intensity, higher = more binding, comparable within an allelic series)
- binding signal [4]: 13.3 upbm affinity estimate (log intensity, higher = more binding, comparable within an allelic series)
- binding signal [6]: 10.9 upbm affinity estimate (log intensity, higher = more binding, comparable within an allelic series)
- binding signal [7]: 13 upbm affinity estimate (log intensity, higher = more binding, comparable within an allelic series)
- binding signal [9]: 12.3 upbm affinity estimate (log intensity, higher = more binding, comparable within an allelic series)
- binding signal [10]: 12.7 upbm affinity estimate (log intensity, higher = more binding, comparable within an allelic series)
- binding signal [11]: 11.9 upbm affinity estimate (log intensity, higher = more binding, comparable within an allelic series)
- binding signal [12]: 11.9 upbm affinity estimate (log intensity, higher = more binding, comparable within an allelic series)
- binding signal [13]: 11 upbm affinity estimate (log intensity, higher = more binding, comparable within an allelic series)

Sequence: GTCGTTAA
- binding signal [1]: 10 upbm affinity estimate (log intensity, higher = more binding, comparable within an allelic series)
- binding signal [2]: 12.6 upbm affinity estimate (log intensity, higher = more binding, comparable within an allelic series)
- binding signal [15]: 12.5 upbm affinity estimate (log intensity, higher = more binding, comparable within an allelic series)
- binding signal [3]: 11.8 upbm affinity estimate (log intensity, higher = more binding, comparable within an allelic series)
- binding signal [4]: 12.8 upbm affinity estimate (log intensity, higher = more binding, comparable within an allelic series)
- binding signal [7]: 12.6 upbm affinity estimate (log intensity, higher = more binding, comparable within an allelic series)
- binding signal [10]: 12.4 upbm affinity estimate (log intensity, higher = more binding, comparable within an allelic series)
- binding signal [12]: 11.3 upbm affinity estimate (log intensity, higher = more binding, comparable within an allelic series)
- binding signal [13]: 10.6 upbm affinity estimate (log intensity, higher = more binding, comparable within an allelic series)

Sequence: ATCGTTAA
- binding signal [1]: 9.99 upbm affinity estimate (log intensity, higher = more binding, comparable within an allelic series)
- binding signal [2]: 12.5 upbm affinity estimate (log intensity, higher = more binding, comparable within an allelic series)
- binding signal [15]: 12.4 upbm affinity estimate (log intensity, higher = more binding, comparable within an allelic series)
- binding signal [4]: 12.6 upbm affinity estimate (log intensity, higher = more binding, comparable within an allelic series)
- binding signal [7]: 12.5 upbm affinity estimate (log intensity, higher = more binding, comparable within an allelic series)
- binding signal [16]: 13.1 upbm affinity estimate (log intensity, higher = more binding, comparable within an allelic series)
- binding signal [10]: 12.1 upbm affinity estimate (log intensity, higher = more binding, comparable within an allelic series)
- binding signal [13]: 10.7 upbm affinity estimate (log intensity, higher = more binding, comparable within an allelic series)

Sequence: ACAATAAA
- binding signal [1]: 9.83 upbm affinity estimate (log intensity, higher = more binding, comparable within an allelic series)
- binding signal [2]: 12.6 upbm affinity estimate (log intensity, higher = more binding, comparable within an allelic series)
- binding signal [15]: 12.3 upbm affinity estimate (log intensity, higher = more binding, comparable within an allelic series)
- binding signal [3]: 12 upbm affinity estimate (log intensity, higher = more binding, comparable within an allelic series)
- binding signal [4]: 12.9 upbm affinity estimate (log intensity, higher = more binding, comparable within an allelic series)
- binding signal [6]: 10.9 upbm affinity estimate (log intensity, higher = more binding, comparable within an allelic series)
- binding signal [7]: 12.7 upbm affinity estimate (log intensity, higher = more binding, comparable within an allelic series)
- binding signal [9]: 12.1 upbm affinity estimate (log intensity, higher = more binding, comparable within an allelic series)
- binding signal [10]: 11.7 upbm affinity estimate (log intensity, higher = more binding, comparable within an allelic series)
- binding signal [11]: 11.8 upbm affinity estimate (log intensity, higher = more binding, comparable within an allelic series)
- binding signal [12]: 11.7 upbm affinity estimate (log intensity, higher = more binding, comparable within an allelic series)
- binding signal [13]: 11.1 upbm affinity estimate (log intensity, higher = more binding, comparable within an allelic series)

Sequence: CCATAAAA
- binding signal [1]: 10 upbm affinity estimate (log intensity, higher = more binding, comparable within an allelic series)
- binding signal [2]: 13.3 upbm affinity estimate (log intensity, higher = more binding, comparable within an allelic series)
- binding signal [15]: 13 upbm affinity estimate (log intensity, higher = more binding, comparable within an allelic series)
- binding signal [3]: 12.8 upbm affinity estimate (log intensity, higher = more binding, comparable within an allelic series)
- binding signal [4]: 13.4 upbm affinity estimate (log intensity, higher = more binding, comparable within an allelic series)
- binding signal [17]: 8.22 upbm affinity estimate (log intensity, higher = more binding, comparable within an allelic series)
- binding signal [6]: 11 upbm affinity estimate (log intensity, higher = more binding, comparable within an allelic series)
- binding signal [7]: 13.3 upbm affinity estimate (log intensity, higher = more binding, comparable within an allelic series)
- binding signal [9]: 12.3 upbm affinity estimate (log intensity, higher = more binding, comparable within an allelic series)
- binding signal [10]: 12.5 upbm affinity estimate (log intensity, higher = more binding, comparable within an allelic series)
- binding signal [18]: 8.99 upbm affinity estimate (log intensity, higher = more binding, comparable within an allelic series)
- binding signal [11]: 12 upbm affinity estimate (log intensity, higher = more binding, comparable within an allelic series)
- binding signal [12]: 12.5 upbm affinity estimate (log intensity, higher = more binding, comparable within an allelic series)
- binding signal [13]: 11.6 upbm affinity estimate (log intensity, higher = more binding, comparable within an allelic series)
